The record followed here is PubChem BioAssay.

Test [1] relates to Plasmodium falciparum Sir2 (PF13_0152, Sir2A). The experiment in a line: pfSir2 binders on small-molecule microarrays, primary screen, biochemical, small-molecule microarray, 635 nm fluorescence (AID 1098).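 Further: score merges spot fluorescence intensity with its signal-to-noise ratio.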 As to conditions: small-molecule microarray binding, fluorescence 635 nm; higher = more signal.
Test [2] is described as follows: small-molecule microarray binders of probe aDKK1, primary screen, biochemical, biotinylated probe, 635/667 nm fluorescence (AID 1099).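 Further: score merges 667nm spot fluorescence with signal to noise across triplicate slides; reference of the scale not given here.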 The following applies: higher = more signal.
Test [3] can be described thus: small-molecule microarray binders of probe aCHRDL2, primary screen, biochemical, biotinylated probe, 635/667 nm fluorescence (AID 1100). The following applies: higher = more signal.
Test [4] is described as follows: splicing luciferase reporter signal modulators, primary screen, spliceosome inhibition project, cell-based, HEK293, splice +/- reporter (AID 1101).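 Further: HEK293 cells carrying a splicing-competent luciferase reporter gene; test concentration not given here.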 As to conditions: luminescence, 24 h, higher = more signal, called active from +8 up or from −8 down. Background: A reporter such as luciferase makes a cellular process visible.
Test [5] has as its target Fibroblast growth factor 10 (Homo sapiens) (UniProt O15520). Briefly: FGF10 binders on small-molecule microarrays, primary screen, biochemical, small-molecule microarray, 635 nm fluorescence (AID 1102). As to conditions: FGF10 binding, fluorescence 635 nm, higher = more signal.
The subject of test [6] is glycogen synthase kinase-3 (GSK3A per assay name; protocol says GSK3B). The experiment in a line: GSK3 binders on small-molecule microarrays, primary screen, biochemical, small-molecule microarray, 635 nm fluorescence, GSK3A (AID 1103). Further: the record names both GSK3A and GSK3B. As to conditions: small-molecule microarray binding, fluorescence 635 nm; higher = more signal.
In test [7] the target is Epidermal growth factor receptor (Homo sapiens) (UniProt P00533). Briefly: EGFR binders on small-molecule microarrays, primary screen, biochemical, small-molecule microarray, 635 nm fluorescence (AID 1104).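 Further: score merges 667 nm emission intensity with spot signal to noise over triplicate slides.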 As to conditions: EGFR binding, higher = more signal.
Sequence of Epidermal growth factor receptor (Homo sapiens) (P00533 whole entry, looked up): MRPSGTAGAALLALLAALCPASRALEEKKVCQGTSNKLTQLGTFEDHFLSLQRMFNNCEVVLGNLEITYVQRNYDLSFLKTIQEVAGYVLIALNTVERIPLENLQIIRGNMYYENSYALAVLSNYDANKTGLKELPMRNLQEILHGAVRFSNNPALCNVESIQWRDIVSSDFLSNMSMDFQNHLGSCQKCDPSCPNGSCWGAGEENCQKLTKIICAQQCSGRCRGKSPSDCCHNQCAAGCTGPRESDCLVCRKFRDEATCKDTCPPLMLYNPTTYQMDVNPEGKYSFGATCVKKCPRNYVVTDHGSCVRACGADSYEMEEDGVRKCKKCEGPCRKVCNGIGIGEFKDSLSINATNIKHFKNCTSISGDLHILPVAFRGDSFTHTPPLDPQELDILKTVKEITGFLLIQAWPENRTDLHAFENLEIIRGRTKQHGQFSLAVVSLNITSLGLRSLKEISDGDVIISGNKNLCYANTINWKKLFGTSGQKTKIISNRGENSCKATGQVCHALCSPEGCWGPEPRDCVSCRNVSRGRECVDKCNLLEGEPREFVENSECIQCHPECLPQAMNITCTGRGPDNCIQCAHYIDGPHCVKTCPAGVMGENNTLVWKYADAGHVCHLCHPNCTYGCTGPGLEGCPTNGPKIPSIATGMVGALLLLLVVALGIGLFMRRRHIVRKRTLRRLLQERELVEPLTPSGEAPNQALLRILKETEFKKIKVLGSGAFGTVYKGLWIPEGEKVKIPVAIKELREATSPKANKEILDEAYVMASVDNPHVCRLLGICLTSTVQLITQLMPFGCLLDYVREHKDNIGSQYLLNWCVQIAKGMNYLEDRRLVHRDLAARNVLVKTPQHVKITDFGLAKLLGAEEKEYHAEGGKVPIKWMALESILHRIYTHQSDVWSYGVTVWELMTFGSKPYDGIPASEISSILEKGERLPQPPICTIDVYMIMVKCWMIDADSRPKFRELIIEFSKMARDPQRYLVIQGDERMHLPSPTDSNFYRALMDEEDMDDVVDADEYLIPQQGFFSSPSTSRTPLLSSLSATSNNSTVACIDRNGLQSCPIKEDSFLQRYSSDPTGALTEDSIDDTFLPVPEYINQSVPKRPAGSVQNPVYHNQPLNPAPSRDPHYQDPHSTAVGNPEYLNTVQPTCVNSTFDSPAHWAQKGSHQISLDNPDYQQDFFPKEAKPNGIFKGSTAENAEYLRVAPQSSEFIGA
Test [8] has as its target Follistatin-related protein 3 (Homo sapiens) (UniProt O95633). Briefly: FSTL3 binders on small-molecule microarrays, primary screen, biochemical, small-molecule microarray, 635 nm fluorescence (AID 1105).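 Further: score merges emission near 667 nm and signal to noise per printed spot across three slides.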 As to conditions: FSTL3 binding, higher = more signal.
For test [9], the target named is Dickkopf-related protein 1 (Homo sapiens) (UniProt O94907). Briefly: DKK1 binders on small-molecule microarrays, primary screen, biochemical, small-molecule microarray, 635 nm fluorescence scan (AID 1106).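 Further: score merges emission near 667 nm with signal to noise over three replicate slides.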 The following applies: DKK1 binding, higher = more signal.
Sequence of Dickkopf-related protein 1 (Homo sapiens) (O94907 whole entry, looked up): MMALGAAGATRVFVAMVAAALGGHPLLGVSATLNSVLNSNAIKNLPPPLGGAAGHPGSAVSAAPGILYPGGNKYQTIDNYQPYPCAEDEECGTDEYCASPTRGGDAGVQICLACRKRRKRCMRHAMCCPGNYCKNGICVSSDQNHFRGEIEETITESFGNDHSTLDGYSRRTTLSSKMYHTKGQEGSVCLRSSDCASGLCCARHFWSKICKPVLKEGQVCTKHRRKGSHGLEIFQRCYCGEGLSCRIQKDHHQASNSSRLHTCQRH
Test [10] has as its system Inhibin beta A chain (activin A). The experiment in a line: INHBA (activin A) binders on microarrays, primary screen, biochemical, small-molecule microarray, 635 nm fluorescence scan (AID 1107).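 Further: mouse activin A protein probed at 4.33 µg/mL on printed slides; score merges bound-protein fluorescence near 667 nm with spot signal-to-noise.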 As to conditions: small-molecule microarray binding, higher = more signal.

SMILES strings stand for the structures. Active and inactive are the calls of the source.

Sequence of Fibroblast growth factor 10 (Homo sapiens) (O15520 whole entry, looked up): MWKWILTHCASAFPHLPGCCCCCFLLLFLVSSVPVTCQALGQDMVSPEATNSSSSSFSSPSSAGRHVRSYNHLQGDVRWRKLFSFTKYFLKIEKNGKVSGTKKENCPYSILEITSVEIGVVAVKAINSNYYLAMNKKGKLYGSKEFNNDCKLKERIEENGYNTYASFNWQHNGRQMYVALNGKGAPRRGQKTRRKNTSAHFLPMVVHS
Sequence of Follistatin-related protein 3 (Homo sapiens) (O95633 whole entry, looked up): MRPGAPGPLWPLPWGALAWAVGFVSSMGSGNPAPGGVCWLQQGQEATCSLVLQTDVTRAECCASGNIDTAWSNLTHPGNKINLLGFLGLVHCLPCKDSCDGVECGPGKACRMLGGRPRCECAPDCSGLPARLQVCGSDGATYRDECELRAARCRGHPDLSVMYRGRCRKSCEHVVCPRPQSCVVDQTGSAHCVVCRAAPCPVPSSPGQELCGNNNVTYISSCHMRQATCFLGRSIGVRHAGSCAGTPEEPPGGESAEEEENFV

`C=CCN1C(=O)[C@@]2(O[C@@H](CCn3cc([C@H](O)c4ccccc4)nn3)[C@H]([Si](C)(C)c3ccc(OC)cc3)[C@H]2C)c2cc(NC(=O)c3ccc(OC)cc3)ccc21`: the composite z-score was 0.185 in [1]; 0.041 in test [2]; 0.143 in test [3]; -0.0229 in test [5]; 0.0579 in [6]; -0.128 in test [7]. The composite z-score in [8] is 0.382; in test [9], 0.183; in [10] it was 1.07. For the same compound, the z-score in [4] was -0.345 (inactive).

On to `CC(C)CNC(=O)[C@@]1(C)c2ccccc2C(=O)N(Cc2ccccc2)[C@H]1c1ccc(CO)cc1`, for which the composite z-score in [1] is 0.651; in test [2] it was 0.569; in test [3], 1.19; in test [5] it was -1.21; in test [6], -1.01; in test [7] it was -1.56. Moreover, the composite z-score in [8] was -2.11; in test [9], -1.88; in test [10], -1.02. In addition, in test [4], the z-score is 0.622 (inactive).

As to `COc1ccc(C#Cc2ccc3c(c2)[C@]2(C(=O)N3)[C@H](c3ccc(OCCO)cc3)N3[C@H](c4ccccc4)[C@H](c4ccccc4)OC(=O)[C@H]3[C@@H]2C(=O)N2CCN(c3ncccn3)CC2)cc1`, the composite z-score in test [1] was 1.12; in test [2], -0.0149; in test [3] it was -0.275; in [5], 0.214; in test [6], 0.693; in [7], 0.176. Besides, the composite z-score in test [8] was 0.602; in [9], 0.0015; in test [10] it was 0.433. In addition, the z-score in test [4] was -0.188 (inactive).

As to `O=C1O[C@H](c2ccccc2)[C@H](c2ccccc2)N2[C@H]1[C@@H](C(=O)N1CCCCCCC1)[C@]1(C(=O)Nc3ccccc31)[C@H]2c1ccc(O)cc1`, the composite z-score in test [1] amounted to 2.04; in test [2] it was 2.68; in test [3], 1.79; in test [5], 1.68; in test [6] it was 1.49; in test [7], 2. The composite z-score in test [8] was determined as 1.8; in test [9], 2.68; in test [10], 2. For the same compound, in test [4], the z-score was -0.365 (inactive).

Consider `CC(=O)NCCCC[C@@H]1NC(=O)[C@@H]2C[C@H](C(=O)NCCCC[N+](C)(C)C)[C@H](c3cccc(OCCO)c3)N2C1=O`, for which the composite z-score in [1] is 1.08; in test [2], -0.11; in test [3], 0.275; in test [5] it was 0.766; in test [6], -0.57; in test [7], -0.734. The composite z-score in test [8] is 1.02; in [9], 0.232; in [10], -0.146. For the same compound, the z-score in test [4] was 0.677 (inactive).

Consider `CC(C)CNC(=O)[C@@]1(c2ccc([N+](=O)[O-])cc2)CC(=O)N(C(C)C)[C@@H]1c1ccc(CO)cc1`, for which the composite z-score in test [1] is 0.832; in test [2] it was -0.258; in [3], 1.08; in test [5], -1; in test [6], -1.02; in [7], -0.362. The composite z-score is -0.129 in [8], -1.59 in test [9] and 0.07 in test [10]. The z-score in test [4] was -0.372 (inactive).

Take `COc1ccc(C(=O)Nc2ccc3c(c2)[C@]2(O[C@@H](CCO)[C@H]([Si](C)(C)c4ccc(OC)cc4)[C@H]2C)C(=O)N3Cc2ccccc2)cc1`: the composite z-score is 0.663 in [1]; -0.0183 in test [2]; -0.0221 in test [3]; 0.572 in [5]; 0.3 in [6]; 0.349 in [7]. The composite z-score in test [8] worked out at 0.393; in test [9], 0.359; in test [10], 1.11. Moreover, the z-score in [4] was -3.4 (inactive).

Turning to `COc1cc(NN2C(C(O)c3ccc(I)cc3)C=CC3C(=O)N(C)C(=O)C32)cc(OC)c1OC` (stereo not given), the composite z-score in test [1] is 0.719; in test [2], 0.986; in test [3], 1.02; in [5], -0.0431; in test [6] it was -0.217; in test [7], -0.391. For the same compound, the results for the composite z-score in [8], in test [9] and in test [10] were -0.602, -1.18 and 1.29, respectively. The z-score in [4] is 0.037 (inactive).

Turning to `COc1ccc([Si](C)(C)[C@@H]2[C@@H](CCO)O[C@]3(C(=O)N(Cc4ccccc4)c4ccc(N5C(=O)COc6ccccc65)cc43)[C@H]2C)cc1`, the composite z-score in test [1] was 0.845; in test [2], -0.0934; in test [3], 0.0637; in test [5], 0.0677; in test [6], 0.0368; in test [7], -0.0505. Further, the composite z-score came out at 0.0717 in [8], 0.163 in [9] and 0.254 in test [10]. In addition, the z-score in [4] is -1.21 (inactive).

In the case of `COC(=O)C(CC#Cc1ccc2c(c1)[C@]1(C(=O)N2)[C@H](C(=O)N2CCc3cc(OC)c(OC)cc3C2)[C@H]2C(=O)O[C@H](c3ccccc3)[C@H](c3ccccc3)N2[C@@H]1c1ccc(OCCO)cc1)C(=O)OC`, the composite z-score in test [1] amounted to 1.08; in test [2] it was 0.0138; in [3], 0.415; in test [5], 1.39; in test [6] it was 1.3; in test [7], 0.732. Besides, the composite z-score in [8] was found to be 0.94; in [9], 0.544; in test [10] it was 0.614. For the same compound, the z-score in [4] is -0.291 (inactive).

Consider `O=C1C[C@@](C(=O)NCc2ccccc2)(c2ccc([N+](=O)[O-])cc2)[C@@H](c2ccc(CO)cc2I)N1C1CCCCC1`, for which the composite z-score in [1] is 0.838; in test [2], 1.78; in test [3] it was 0.652; in [5], 0.7; in test [6], 1.16; in [7], 0.768. The composite z-score came out at 1.33 in test [8], 0.876 in test [9] and 0.654 in [10]. Also, the z-score in [4] was -0.551 (inactive).

On to `COc1ccc([Si](C)(C)[C@H]2[C@H](CCO)O[C@@]3(C(=O)N(Cc4cccc(N5CCOC5=O)c4)c4ccccc43)[C@@H]2C)cc1`, for which the composite z-score in test [1] was 1.17; in test [2], -0.165; in test [3], -0.339; in test [5], 0.997; in [6], 0.808; in test [7] it was 0.0733. The composite z-score in test [8] is 0.493; in test [9], 0.581; in [10], -0.419. Besides, the z-score in [4] was -0.91 (inactive).
